# Where “and” joins values, the source holds several entries; their conditions need not be identical. Equal entries are not always repeated. About 2,000 (36%) of roughly 5,500 compounds were called active. Not shown: some 18% with an inconclusive outcome. No stated cut-off is given here; in the data, active means normalized growth mostly below about 0.91 (no sharp cut-off); inconclusive means no clear call, values can overlap the other calls; inactive means mostly above about 0.92. This is one part of the list.
# Experiment: chemical genetic growth profiling, strain panel (AID 1159580);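 further: tested at 20 µM; growth read once vehicle control cultures reached saturation at 30 °C; 1 = growth at the plate median or of vehicle wells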
# Conditions: S. cerevisiae deletion strains, growth OD
smiles,measurement,setting,value
O=c1oc2c(O)c(O)cc3c(=O)oc4c(O)c(O)cc1c4c23,normalized growth,"locus YAL013W, strain DEP1, stronger effect = lower value",0.55 (active)
same,normalized growth,"locus YAL021C, strain ccr4, stronger effect = lower value",0.352 (active)
same,normalized growth,"locus YAL026C, strain drs2, stronger effect = lower value",0.545 (active)
same,normalized growth,"locus YAL030W, strain snc1, stronger effect = lower value",0.817 (active)
same,normalized growth,"locus YBL061C, strain skt5, stronger effect = lower value",0.591 (active)
same,normalized growth,"locus YBR009C, strain hhf1, stronger effect = lower value",0.754 (active)
same,normalized growth,"locus YBR021W, strain FUR4, stronger effect = lower value",0.907 (inactive)
same,normalized growth,"locus YBR023C, strain chs3, stronger effect = lower value",0.533 (active)
same,normalized growth,"locus YBR171W, strain sec66, stronger effect = lower value",0.938 (inactive)
same,normalized growth,"locus YBR229C, strain ROT2, stronger effect = lower value",0.903 (active)
same,normalized growth,"locus YBR231C, strain swc5, stronger effect = lower value",0.53 (active)
same,normalized growth,"locus YBR279W, strain paf1, stronger effect = lower value",0.699 (active)
same,normalized growth,"locus YCL011C, strain gbp2, stronger effect = lower value",0.745 (active)
same,normalized growth,"locus YCL016C, strain dcc1, stronger effect = lower value",0.722 (active)
same,normalized growth,"locus YCL029C, strain bik1, stronger effect = lower value",0.502 (active)
same,normalized growth,"locus YCL061C, strain MRC1, stronger effect = lower value",0.84 (active)
same,normalized growth,"locus YCL069W, strain vba3, stronger effect = lower value",0.855 (active)
same,normalized growth,"locus YCR088W, strain abp1, stronger effect = lower value",0.895 (active)
same,normalized growth,"locus YDL005C, strain med2, stronger effect = lower value",0.986 (inactive)
same,normalized growth,"locus YDL035C, strain GPR1, stronger effect = lower value",0.681 (active)
same,normalized growth,"locus YDL040C, strain nat1, stronger effect = lower value",0.868 (active)
same,normalized growth,"locus YDL074C, strain BRE1, stronger effect = lower value",0.541 (active)
same,normalized growth,"locus YDL101C, strain DUN1, stronger effect = lower value",0.598 (active)
same,normalized growth,"locus YDL185W, strain tfp1, stronger effect = lower value",0.835 (active)
same,normalized growth,"locus YDL192W, strain arf1, stronger effect = lower value",0.558 (active)
same,normalized growth,"locus YDR001C, strain nth1, stronger effect = lower value",0.96 (inactive)
same,normalized growth,"locus YDR069C, strain doa4, stronger effect = lower value",0.521 (active)
same,normalized growth,"locus YDR101C, strain arx1, stronger effect = lower value",0.749 (active)
same,normalized growth,"locus YDR137W, strain rgp1, stronger effect = lower value",0.496 (active)
same,normalized growth,"locus YDR150W, strain NUM1, stronger effect = lower value",0.778 (active)
same,normalized growth,"locus YDR159W, strain sac3, stronger effect = lower value",0.738 (active)
same,normalized growth,"locus YDR162C, strain NBP2, stronger effect = lower value",0.661 (active)
same,normalized growth,"locus YDR195W, strain ref2",0.876 (inactive)
same,normalized growth,"locus YDR297W, strain sur2, stronger effect = lower value",0.746 (active)
same,normalized growth,"locus YDR318W, strain mcm21, stronger effect = lower value",0.651 (active)
same,normalized growth,"locus YDR334W, strain swr1, stronger effect = lower value",0.574 (active)
same,normalized growth,"locus YDR335W, strain msn5, stronger effect = lower value",0.784 (active)
same,normalized growth,"locus YDR388W, stronger effect = lower value",0.538 (active)
same,normalized growth,"locus YDR392W, strain spt3, stronger effect = lower value",0.695 (active)
same,normalized growth,"locus YDR502C, strain sam2, stronger effect = lower value",0.561 (active)
same,normalized growth,"locus YEL003W, strain gim4, stronger effect = lower value",0.697 (active)
same,normalized growth,"locus YEL037C, strain rad23, stronger effect = lower value",0.767 (active)
same,normalized growth,"locus YEL061C, strain CIN8 (second series), stronger effect = lower value",0.917 (inactive)
same,normalized growth,"locus YEL061C, strain CIN8, stronger effect = lower value",0.753 (active)
same,normalized growth,"locus YER015W, strain faa2, stronger effect = lower value",0.583 (active)
same,normalized growth,"locus YER016W, strain bim1, stronger effect = lower value",0.818 (active)
same,normalized growth,"locus YER110C, stronger effect = lower value",0.971 (inactive)
same,normalized growth,"locus YER111C, strain swi4, stronger effect = lower value",0.436 (active)
same,normalized growth,"locus YER155C, strain BEM2 (second series), stronger effect = lower value",0.745 (active)
same,normalized growth,"locus YER155C, strain BEM2, stronger effect = lower value",0.74 (active)
same,normalized growth,"locus YER167W, strain BCK2, stronger effect = lower value",0.799 (active)
same,normalized growth,"locus YFR010W, strain ubp6, stronger effect = lower value",0.713 (active)
same,normalized growth,"locus YGL078C, strain dbp3, stronger effect = lower value",0.976 (inactive)
same,normalized growth,"locus YGL086W, strain mad1, stronger effect = lower value",0.583 (active)
same,normalized growth,"locus YGL167C, strain pmr1, stronger effect = lower value",0.653 (active)
same,normalized growth,"locus YGL173C, strain kem1, stronger effect = lower value",0.417 (active)
same,normalized growth,"locus YGL227W, strain vid30, stronger effect = lower value",1 (inactive)
same,normalized growth,"locus YGL240W, strain doc1, stronger effect = lower value",0.923 (inactive)
same,normalized growth,"locus YGL248W, strain PDE1, stronger effect = lower value",0.649 (active)
same,normalized growth,"locus YGL253W, strain hxk2, stronger effect = lower value",0.768 (active)
same,normalized growth,"locus YGR078C, strain PAC10, stronger effect = lower value",0.616 (active)
same,normalized growth,"locus YGR135W, strain pre9, stronger effect = lower value",0.559 (active)
same,normalized growth,"locus YGR252W, strain gcn5, stronger effect = lower value",0.588 (active)
same,normalized growth,"locus YHR013C, strain ard1, stronger effect = lower value",0.563 (active)
same,normalized growth,"locus YHR027C, strain rpn1, stronger effect = lower value",0.539 (active)
same,normalized growth,"locus YHR030C, strain SLT2, stronger effect = lower value",0.41 (active) and 0.994 (inactive)
same,normalized growth,"locus YHR079C, strain IRE1 (second series), stronger effect = lower value",0.824 (active)
same,normalized growth,"locus YHR079C, strain IRE1, stronger effect = lower value",0.978 (inactive)
same,normalized growth,"locus YHR094C, strain hxt1, stronger effect = lower value",0.964 (inactive)
same,normalized growth,"locus YHR129C, strain ARP1, stronger effect = lower value",0.603 (active)
same,normalized growth,"locus YHR142W, strain chs7, stronger effect = lower value",0.563 (active)
same,normalized growth,"locus YHR200W, strain rpn10, stronger effect = lower value",0.712 (active)
same,normalized growth,"locus YIL066C, strain RNR3, stronger effect = lower value",0.669 (active)
same,normalized growth,"locus YIL073C, strain SPO22, stronger effect = lower value",0.546 (active)
same,normalized growth,"locus YIL125W, strain kgd1, stronger effect = lower value",0.956 (inactive)
same,normalized growth,"locus YIR030C, strain dcg1, stronger effect = lower value",0.776 (active)
same,normalized growth,"locus YJL092W, strain hpr5, stronger effect = lower value",0.861 (active)
same,normalized growth,"locus YJL095W, strain BCK1 (second series), stronger effect = lower value",0.675 (active)
same,normalized growth,"locus YJL095W, strain BCK1, stronger effect = lower value",0.28 (active) and 0.983 (inactive)
same,normalized growth,"locus YJL115W, strain asf1, stronger effect = lower value",0.912 (inactive)
same,normalized growth,"locus YJL129C, strain trk1, stronger effect = lower value",0.898 (inactive)
same,normalized growth,"locus YJL134W, strain LCB3, stronger effect = lower value",0.823 (active)
same,normalized growth,"locus YJL154C, strain vps35, stronger effect = lower value",0.864 (active)
same,normalized growth,"locus YJL164C, strain tpk1, stronger effect = lower value",0.679 (active)
same,normalized growth,"locus YJL166W, strain qcr8, stronger effect = lower value",0.73 (active)
same,normalized growth,"locus YJL168C, strain set2, stronger effect = lower value",0.898 (active)
same,normalized growth,"locus YJL187C, strain SWE1 (second series), stronger effect = lower value",0.493 (active)
same,normalized growth,"locus YJL187C, strain SWE1, stronger effect = lower value",0.742 (active)
same,normalized growth,"locus YJR043C, strain POL32, stronger effect = lower value",0.596 (active)
same,normalized growth,"locus YJR066W, strain TOR1, stronger effect = lower value",0.974 (inactive)

# Reference: PubChem BioAssay AID1159580 (chemical genetic matrix, 2015)
